The sample as a whole holds a higher share of hits than the screen did.
Pf Dd2 inh: qHTS Primary assay for Inhibitors of Plasmodium falciparum Dd2 growth in vitro. P. falciparum Dd2 growth, SYBR Green, 72 h. Potency, µM (doses to about 28.9 µM), actives largely listed as inhibitors. hit rate 4.3% among 120,000. AID 1347417, 2020; active = well fitted inhibition curve with a large enough effect; note: nearly all actives have a fitted effect of over 65% in size
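Infected erythrocytes (Dd2, 0.3% parasitemia, 2.5% hematocrit final) are added to compound in RPMI-1640/Albumax II medium, grown 72 h at 37C in low oxygen, then lysed with saponin/Triton-X containing SYBR Green and read by fluorescence.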
Of the large screens only hits and unclear results are named; the others gave an inactive call; ! = not confirmed by another sample.

CCn1ccc(C(=O)N2CCC(N3C(=O)C(OCC4CC4)C34CCCCC4)CC2)n1 (configuration not stated)	none
COc1ccc(C(=O)N2CCCC(CNC(=O)c3ccc(F)cc3)C2)cc1OC (configuration not stated)	none
Cc1ccccc1OCC(=O)Nc1ccc2nc(SCCOc3ccccc3)sc2c1	none
COc1ccccc1C(=O)NC1CCN(c2cc(-c3ccc(Cl)cc3)[nH]n2)CC1	none
Cc1ccc(CNC(=O)c2ccc(Cn3c(SCc4ccccc4F)nc4cccnc43)cc2)cc1	none
COc1ccc(-c2nc(-c3c(C)noc3C)cc3cc(C(C)C)oc23)cn1	Pf Dd2 inh 8.9µM
COc1cc(NC(=O)CSc2nc3ccccc3nc2Cc2ccccc2OC)cc(OC)c1	none
COc1ccc(NC(=O)c2sc3nc(C)c(C(=O)Nc4ccc(C)cc4C)c(-c4sccc4C)c3c2N)cc1	Pf Dd2 inh 3.2µM
CN(C(=O)C1CC=CCC1)C1CCc2nn(C)c(=O)n2CC1 (configuration not stated)	none
CCOc1ccccc1NC(=O)Cn1c(=O)n(CCCC(=O)NCCOC)c(=O)c2cc(OC)c(OC)cc21	none
CN1C[C@@H](NC(=O)NCc2ccccc2)C[C@H]1c1nc(-c2cccnc2)no1	none
COc1ccc(NC(=O)c2c(NCc3sccc3C)sc3c2CCCCC3)c(OC)c1	Pf Dd2 inh 13µM
CCOC(=O)C1(Cc2ccc(Cl)cc2)CCN(C(=O)c2ccc(C)s2)CC1	none
CCOc1ccc(-n2c(/C=C/c3cccc(F)c3)nc3cc(OC)c(OC)cc3c2=O)cc1	none
O=C(O)c1ccc(-c2nc3ccncc3[nH]2)cc1	Pf Dd2 inh 1.3µM!
Cc1ccccc1C(=O)N1CCC2(CC1)OCC(C(=O)N1CCOCC1)N2C(=O)c1ccccc1 (configuration not stated)	none
CCc1cccc(C)c1NC(=O)CCS(=O)(=O)c1cc(Br)cc2c1N(C(=O)C1CC1)CC2	none
CCc1ccc(CNC(=O)c2ccc3c(c2)c(C)c(C)n3Cc2ccccc2)cc1	none
COc1ccc(Nc2ncnc3scc(-c4ccc(F)cc4)c23)cc1	none
Cc1ccc(-c2nc3ccc(Br)cn3c2Nc2ccc3c(c2)OCO3)o1	none
Cc1ccc(S(=O)(=O)N[C@H](C)c2onc(-c3ccc(F)cc3)c2C(=O)O)cc1	none
COc1cc(CN2CCN(Cc3cnc(SC)nc3)CC2CCO)cc(OC)c1 (configuration not stated)	none
CCN(CC)c1ncccc1CNC(=O)c1ncoc1C1CC1	none
CCOc1ccc2oc(=O)cc(CN3CCN(c4ccccc4)CC3)c2c1	none
COc1cc2ccccc2cc1C(=O)Nc1ccc(Cl)c(-c2nc3ccccc3o2)c1	none
CCCCOC(=O)c1ccc(NC(=O)c2sc3nc(C)cc(C)c3c2N)cc1	none
CCOc1ccc(CCNC(=O)C(CC(C)C)N2Cc3ccccc3C2=O)cc1OCC (configuration not stated)	none
COc1cccc(CC2(CO)CCCN(c3ccc(-c4nccn4C)nn3)C2)c1 (configuration not stated)	Pf Dd2 inh 8.9µM
Cc1cnc(CCNC(=O)Nc2ccc3c(c2)OCCO3)n1C1CCC1	Pf Dd2 inh 5.01µM
Cc1ccc(CN2CC[C@H](CNC(=O)C3CC3)[C@H](N(C)C)C2)o1	none
CC(C)Oc1ccc(C(=O)N2CCN(CCc3ccccn3)CC2)cc1	none
Cc1nc(C)c(C(=O)N2CCCCCCNC(=O)CC2)s1	none
Cc1ccc(C(=O)N2CCC(C3CCN(Cc4cccc(F)c4F)CC3)C2)cn1 (configuration not stated)	none
O=C1CCCCC(Cc2cccnc2)(C(=O)NCc2ccc3c(c2)OCO3)N1 (configuration not stated)	none
CC(C)c1noc(-c2cccn3c(CNC(=O)Cc4ccccc4Cl)nnc23)n1	none
CC(=O)Nc1ccc(CN2CCC3(CC2)CC(c2cccnc2)=NO3)cc1	none
Cc1ccc(-c2cc3c(n2-c2ccccc2F)CC(C)(C)CC3=O)cc1	none
O=C1CCN(C(=O)COc2ccccc2)CCCC(c2nc(-c3cccnc3)no2)CCN1 (configuration not stated)	none
Cc1ccc(C(=O)CC2(O)C(=O)N(Cc3ccccc3F)c3ccccc32)cc1 (configuration not stated)	none
COc1cccc(CN2CCCOCCNC(=O)CC2)c1OC	none
CCOC(=O)C1CCCN(C(=O)C2CC(c3ccc(CC)cc3)CN(C(C)=O)C2)C1 (configuration not stated)	none
COc1ccc(CC2CCN(C(=O)c3c(C)noc3-c3ccc4c(c3)OCO4)CC2)cc1	Pf Dd2 inh 7.9µM
COc1cccc(CN2CCc3nc(N4CCN(c5ncccn5)CC4)ncc3C2)c1	Pf Dd2 inh 11µM
CC(=O)N1CCCN(C(=O)[C@@H]2Cc3cn(C)c4cccc(c34)[C@H](CC(C)C)N2)CC1	none
CCOC(=O)c1c(NC(=O)COc2cccc(C)c2C)sc2c1CCCCC2	none
O=C(CSc1nc(=O)[nH]c2c1CCC2)NCc1ccccc1Cl	none
Cc1nc(CC(=O)N2CC[C@@H](NC(=O)c3cnccn3)[C@H](O)C2)cs1	none
Cc1nc(C2CCCCN2C(=O)c2cccc(F)c2)n[nH]1 (configuration not stated)	none
CCOC(=O)c1ccc(NC(=O)Cn2nc(SC)c(S(=O)(=O)c3ccc(Cl)cc3)c2N)cc1	Pf Dd2 inh 11µM
CC1CCCCN1Cc1c(O)ccc2c(=O)c(-c3ccc(Cl)cc3)coc12 (configuration not stated)	Pf Dd2 inh 2.2µM
Cc1cc(CNC(=O)c2cc(C(C)C)n3ncnc3n2)c2[nH]c(C)c(C)c2c1	Pf Dd2 inh 8.9µM
CCCCNC(=O)Cc1csc2nc(C)c(-c3cc(C)n(-c4cc(Cl)ccc4C)n3)c(=O)n12	none
CCOCc1cc(CN2CCN(c3cccc(Cl)c3)CC2)c(O)c2ncccc12	Pf Dd2 inh 2.8µM
COCCn1c(CNCc2ccc3c(c2)OCO3)nnc1C1CC(N)C1 (configuration not stated)	none
CCOC(=O)c1ccc(NC(=O)CN2C(=O)C(C)(C)c3ccccc32)cc1	none
CN(Cc1ccc(F)cc1)Cc1ccc(-c2ccccc2)cc1	none
Cc1cccc(C(=O)N2CCc3cc(CNS(=O)(=O)c4cccs4)ccc32)c1	none
CCNC(=O)N[C@H]1[C@H](O)[C@H](O)C[C@@H]1c1cncnc1	none
CCN(CC)C(=O)N1CCC(c2noc(-c3ccccc3)n2)C1 (configuration not stated)	none
c1ccc(Cc2noc(-c3nc(-c4ccc5c(c4)OCO5)no3)n2)cc1	none
CC(C)Cc1cc(C(=O)N2CCCC(OCc3ccccn3)C2)n(C)n1 (configuration not stated)	none
Cc1noc(-c2ccn3c(CNC(=O)c4cccc(Cl)c4)nnc3c2)n1	none
COCCN1C(=O)c2cccn2CC1CNC(=O)c1ccc(Cc2c(C)n[nH]c2C)o1 (configuration not stated)	none
Cc1ccc2nc(C3CCN(CC4CCCC4)CC3)[nH]c(=O)c2c1	none
O=c1ncn(CC2CC2)c2ccc(-c3ccc(F)cc3)nc12	none
Cc1ccc(C2=NC3(CCN(C(=O)c4ccc(F)c(F)c4)CC3)ON2)cc1	none
Cc1ccc(CNC(=O)c2ccc3c(c2)c(C)c(C)n3Cc2ccc(Cl)cc2)o1	Pf Dd2 inh 10µM

High-throughput results from PubChem.
